Only a selection was taken, and hits are over-represented in it overall.
Pf Dd2 inh: inhibitors of Plasmodium falciparum Dd2 growth. P. falciparum Dd2 growth, SYBR Green, 72 h. Potency, µM (titrated, usually from 28.9 µM), without a hit: top-dose activity, negative = inhibition, actives largely listed as inhibitors. 120,000 tested, 4.3% active. AID 1347417; active = well fitted inhibition curve with a large enough effect;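 also: plate controls were DMSO vehicle for no effect and reference drug for full effect; nearly all actives have a fitted effect of over 65% in size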
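Infected erythrocytes (Dd2, 0.3% parasitemia, 2.5% hematocrit final) are added to compound in RPMI-1640/Albumax II medium, grown 72 h at 37C in low oxygen, then lysed with saponin/Triton-X containing SYBR Green and read by fluorescence.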
Active calls of the source: *; i = inactive; ! = repeats disagree; [ ] = another dose, or the depositor's remark. Potency is read from the fitted curve at half-maximal effect.

SMILES | Pf Dd2 inh
COC1CCOC2(CCN(C(=O)Nc3cccc(F)c3)CC2)C1 (stereo unspecified) | i
O=C(NC1CCCCC1)c1cc(Nc2ccccc2)nc2ccccc12 | 2%
CC(C)c1ccc(CN2CCC3(CC2)OCCN(C)C3=O)cc1 | i
CN(C)C(=O)c1ccc(OC2CCN(C(=O)c3ccccc3F)CC2)nc1 | 53%
Cc1ccc(-c2nnc(Nc3ccc(O)cc3)c3ccccc23)cc1S(=O)(=O)N1CCCCC1 | 10µM*
NC(=O)c1ccc(OC2CCN(Cc3ccccn3)C2)nc1 (stereo unspecified) | i
COc1ccc(Cn2c(-c3cccc(Cl)c3)nc(C)c(CCO)c2=O)cc1F | -23%
O=C(c1cccc(O)c1)N1CCCC(CCc2cccc(C(F)(F)F)c2)C1 (stereo unspecified) | i
C[S+](=O)([O-])N1C[C@H](C(=O)N2CCN(c3ccccn3)CC2)C[C@@H]1c1ccc(F)cc1 | i
CCOC(=O)c1[nH]cnc1C(=O)N(CCO)Cc1nccn1C | 16%
Cc1noc([C@@H](C)NC(=O)c2ccc(Cl)cc2)c1C(=O)O | 5%[44.1 µM]
O=C(NC[C@H]1O[C@@H](CC(=O)N2CCN(c3ccc(F)cc3)CC2)[C@H](O)[C@@H]1O)C1CC1 | -7%[44.1 µM]
COc1ccc(-c2cc(-c3c(C)noc3C)c3cncn3c2)cc1OC | 7.1µM*
CCCc1cc(C(=O)N2CC[C@H]3CNC[C@H]32)n(C)n1 | 20%
COCC(=O)N1CCc2cc(OC)c(OC)cc2C1COc1ccc2c(C)cc(=O)oc2c1 (stereo unspecified) | 11%
Cc1nc2scc(CC(=O)NC3CCCCC3)n2c(=O)c1-c1cc(C)n(-c2ccccc2F)n1 | i
COc1ccc(Cn2c(C(=O)O)c(CNC3CCCC3)c3ccc(OC)cc32)cc1 | -22%
Cc1ccc(N2CCN(C(=O)c3noc(-c4ccc(F)cc4)n3)CC2)c(C)c1 | 58%
FC(F)(F)CN1C2CCC1CN(c1nnnn1-c1ccccc1)C2 | 22%
COc1ccccc1NC(=O)Cn1c(-c2ccccc2)nc(C)cc1=O | -63%
O=C(NCc1cccs1)c1ccc(Cn2c(SCc3ccc(F)cc3)nc3cccnc32)cc1 | -19%
Cc1cccc(Cl)c1NC(=O)CN1C(=O)NC(c2ccc(Cl)cc2)C2=C1COC2=O (stereo unspecified) | -16%
O=C1N(C2CCN(Cc3ccc(C(F)(F)F)cc3)CC2)Cc2cccn21 | -20%
COc1ccccc1NC(=O)Cn1c(C)ccc(NC(=O)Nc2ccc(C)cc2)c1=O | i
COc1ccccc1CNC(=O)C1CCN(Cc2nc(-c3ccc(OC)c(OC)c3)oc2C)CC1 | -7%
SMILES | Pf Dd2 inh
COc1cccc(CCn2ccnc2-c2cc3n(n2)CCCNC3)c1OC | i
Cc1ccc(NC(=O)N2C[C@@H](F)C[C@H]2C(=O)N2CCc3ccccc3C2)cc1Cl | 3%
NS(=O)(=O)c1ccc(C(=O)N2CCC3(CC2)Nc2ccccc2NC3=O)cc1 | 6%
CCCNC(=O)[C@@H]1Cc2cn(Cc3nccn3C)c3cccc(c23)[C@H](CC(C)C)N1 | 10µM*
Cc1cc2cc(C(=O)N(C)Cc3ccc4nsnc4c3)ccc2o1 | -7%
CC(C)N1CC2CCC(C1)N2Cc1cccc(-c2ccsc2)c1 | 11µM*
COc1cc(C2CC(=O)N(CC(=O)Nc3ccccc3F)c3ccccc3S2)cc(OC)c1OC (stereo unspecified) | 3.2µM*
O=C(C1CC(=O)N(c2n[nH]c3ccccc23)C1)N1CCN(CCc2ccccn2)CC1 (stereo unspecified) | -25%
Cc1cc(C)c(CNC(=O)c2nc(-c3cccc(N4CCOCC4)c3)cc3[nH]ccc23)c(=O)[nH]1 | 8.9µM*
CCOC(=O)C1(Cc2ccc(Cl)cc2)CCNCC1 | 3.5µM*
CCCN1CCN(CCCNC(=O)c2cc3c(=O)[nH]c4ccccc4c3s2)CC1 | 13µM*
O=C(Nc1sc2c(c1C(=O)N1CCCCC1)CCCC2)c1ccccc1Cl | -12%
CCOc1cccc(-c2noc(-c3nnn4c3COC(c3ccc(OC)cc3)C4)n2)c1 (stereo unspecified) | -4%
Cc1ccc(C)c(NC(=O)CSc2nc(-c3ccccc3Cl)nc3c2Cc2c(CO)cnc(C)c2O3)c1 | 9%
CCc1cccc(C)c1NC(=O)Nc1csc2c1CCCC2 | 42%[5.79 µM]
CC(=O)N(C)Cc1cccc(C(F)(F)F)c1 | -6%[44.1 µM]
Cc1ccccc1Cn1c(SCc2ccc(C(=O)NC3CCCC3)cc2)nc2ccncc21 | -10%
COc1ccc(NC(=O)NCC2CCN(Cc3ccccc3F)CC2)c(OC)c1 | 11%
COCCCNC(=O)C1(C)CN(Cc2ccccc2)Cc2ccc(NCC(C)C)nc21 (stereo unspecified) | -24%[44.1 µM]
c1ccc(Cc2nnc([C@H]3CCN(C4CCCCC4)C3)o2)cc1 | -7%[44.1 µM]
COC(=O)c1ccccc1NC(=O)N1CCc2c(sc3c2CCCC3)C1c1ccc(F)cc1 (stereo unspecified) | i
CC1(C)[C@H](Cc2cc(COc3ccccc3)on2)C[C@@H]1NC1CCC1 | 11µM*
C[C@@H]1C(=O)O[C@H]2[C@H]1CC[C@@]1(C)Cc3sc(NC(=O)c4c(Cl)cccc4Cl)nc3[C@@H](C)[C@H]21 | i
CC(C)CCN1C(=O)CC[C@]2(C(=O)N3CCN(c4ccc(F)cc4)CC3)CCCC[C@@H]12 | 10µM*
O=C1CCN(C(=O)c2cc3ccccc3[nH]2)CCOCCN1 | -2%
SMILES | Pf Dd2 inh
Cc1ocnc1C(=O)N1CCC2(CCC(=O)N(CC(C)O)C2)CC1 (stereo unspecified) | -4%
CCOc1ccccc1NC(=O)N1CCCCCCN(C)C(=O)CC1 | -24%
OCC1(CN2CCCC2)CCN(Cc2cc(F)cc(F)c2)CC1 | i
CC(=O)N1CCC(Cc2ncc(C)n2C(C)C)C1 (stereo unspecified) | 3%
CC(C)NC(=O)NCc1nnc2n1C(C(=O)N1CCOCC1)CC2 (stereo unspecified) | 15%
C[C@H]1[C@@H]2[C@@H](O)C([C@H](C)C(=O)NCc3ccc(F)cc3)CC[C@@]2(C)CC[C@@H]1NC(=O)c1cnccn1 (stereo partly specified) | 8.9µM*
CCNC(=O)O[C@@H]1CC[C@]2(C)C(CC[C@@H](O)[C@H]2CC(=O)NCc2cc(F)cc(F)c2)[C@]1(C)CO (stereo partly specified) | -10%
CC1(C(=O)Nc2ccccc2)CN(Cc2ccccc2)Cc2ccc(N3CCOCC3)nc21 (stereo unspecified) | i
CCC(=O)N1CCc2c(C(=O)NCCOC)cccc21 | -10%
CCc1cc(C(=O)N2CCC3(CC2)CC(c2ccccc2)C(=O)N3)cs1 (stereo unspecified) | -14%
CCOc1cc(CNc2ccc(O)cc2)cc(Cl)c1OCc1ccccc1 | 13µM*
CCOc1ccc(CN2C(=O)c3ccccc3Sc3ccc(C(=O)NC)cc32)cc1 | -14%
CCn1c(-c2ccccc2)nn(CC(=O)NCc2ccc3nonc3c2)c1=O | 1%
O=C1N(c2ccccc2)c2ccccc2C12CCN(Cc1ccccc1)C2 (stereo unspecified) | 11µM*
CC(C)NC(=O)C1CCc2nnc(C3CCN(C(=O)Nc4ccc(Cl)cc4)CC3)n21 (stereo unspecified) | 0%
O=[S+]([O-])(c1ccc(Br)cc1)c1nnn2c1nc(N1CCC(F)CC1)c1ccccc12 | -11%
COc1ccc(CC(=O)N2CCOC[C@H](Oc3ccccc3)C2)cc1 | -15%[44.1 µM]
